# An excerpt weighted towards active compounds, which were near 11% of everything screened.
# HP1b chromo inh = HTS for Inhibitors of HP1-beta Chromodomain Interactions with Methylated Histone Tails; Chromobox protein homolog 1 (Homo sapiens), P83916; AlphaScreen HP1-beta / biotin-H3K9me3 peptide binding; 390,000 tested, 0.56% active; Potency, µM (series often up to 114 µM), without a hit: at the top dose activity change, negative = inhibition, hits mostly inhibitors; also: nearly all actives have a fitted effect of over 70% in size
#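 Compound inhibition of the preformed complex between 50 nM HP1-beta and 50 nM biotinylated H3K9me3 peptide was read by AlphaScreen. Buffer was PBS pH 7.4 with 0.01% Tween-20. Incubations ran 30 min at room temperature, with 10 ug/mL donor/acceptor beads.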
# BAZ2B block = qHTS Assay for Inhibitors of BAZ2B; AlphaScreen BAZ2B-H3K14Ac peptide displacement; Potency, µM (series often up to 114 µM), without a hit: top-dose activity change, negative = inhibition, actives largely listed as inhibitors; 360,000 tested, 4.4% active; AID 504333, 2011; also: % is scaled to controls: 0 for no effect and ±100 for the full control effect; nearly all actives have a fitted effect of over 60% in size
#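 Multi-concentration screen (max 110 uM) measuring displacement of acetylated histone H3 peptide from BAZ2B by AlphaScreen, using 50 nM protein, 50 nM peptide and 10 ug/mL streptavidin donor plus Ni-chelate acceptor beads.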
# PLK1 PBD block = qHTS for Inhibitors of PLK1-PDB (polo-like kinase 1 - polo-box domain): Primary Screen; Serine/threonine-protein kinase PLK1 (Homo sapiens), P53350; Plk1 PBD binding of FITC phosphopeptide, fluorescence polarization; Potency, µM, for inactives: max response, negative = inhibition, most hits filed as inhibitors; 360,000 tested, 2.8% active; also: series mostly up to about 57 µM; % is scaled to controls: 0 for no effect and ±100 for the full control effect; nearly all actives have a fitted effect of over 65% in size
# G9a block = qHTS Assay for Inhibitors of Histone Lysine Methyltransferase G9a; Histone-lysine N-methyltransferase EHMT2 (Homo sapiens), Q96KQ7; G9a H3K9 monomethylation, AlphaScreen, 2 h; Potency, µM (titrated, usually from 102 µM), without a hit: top-dose activity, negative = inhibition, most hits filed as inhibitors; 350,000 tested, 8.8% active; AID 504332, 2011; also: % is scaled to controls: 0 for no effect and ±100 for the full control effect; nearly all actives have a fitted effect of over 75% in size
#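 Using a bead-based AlphaScreen, monomethylated H3K9 product from 2 h room-temperature reactions (G9a 20 nM, peptide 500 nM, SAM 20 uM) was detected with 0.5 ug/mL rabbit anti-H3K9me1 antibody.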
# VDR inh = Inhibitors of the vitamin D receptor (VDR): qHTS | Vitamin D3 receptor (Homo sapiens), P11473 | VDR-SRC2-3 peptide fluorescence polarization, 2 h | Potency, µM, without a hit: max response, negative = inhibition, actives largely listed as inhibitors | 400,000 tested, 0.93% active; also: % is scaled to controls: 0 for no effect and ±100 for the full control effect
# Target sequence (P11473 whole entry, looked up): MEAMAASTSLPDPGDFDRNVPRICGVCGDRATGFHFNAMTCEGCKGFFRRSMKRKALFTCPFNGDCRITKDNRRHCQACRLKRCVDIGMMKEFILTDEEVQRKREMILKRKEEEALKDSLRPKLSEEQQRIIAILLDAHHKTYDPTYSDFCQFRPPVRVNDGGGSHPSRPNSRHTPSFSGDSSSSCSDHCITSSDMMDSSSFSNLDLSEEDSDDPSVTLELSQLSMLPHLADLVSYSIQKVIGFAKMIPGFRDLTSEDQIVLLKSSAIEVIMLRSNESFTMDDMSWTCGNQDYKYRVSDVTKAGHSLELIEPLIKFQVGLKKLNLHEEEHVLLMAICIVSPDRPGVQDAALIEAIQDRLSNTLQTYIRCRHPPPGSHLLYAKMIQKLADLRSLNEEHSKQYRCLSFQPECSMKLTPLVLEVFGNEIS
#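 Compounds are added to VDR with labelled SRC2-3 coactivator peptide and held 2 h at room temperature. Inhibition of the VDR–peptide interaction is then read as a change in fluorescence polarization.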
# JMJD2A Tudor inh = qHTS Assay for Inhibitors of JMJD2A-Tudor Domain | AlphaScreen JMJD2A-Tudor / H3K4me3 peptide binding | AID 504339, 2011 | 390,000 tested, 4.4% active | Potency, µM (titrated, usually from 114 µM), without a hit: at the highest dose activity change, negative = inhibition, usual class: inhibitors | Lysine-specific demethylase 4A (Homo sapiens), O75164; also: % is scaled to controls: 0 for no effect and ±100 for the full control effect; nearly all actives have a fitted effect of over 50% in size
# Starred values were filed as active, the others as inactive; ? = inconclusive; . = no result given; [ ] = another dose, or the depositor's remark. Calls follow the shape of the dose curve; as a rule, active = well fitted curve in the direction sought with a large enough effect; inconclusive = small, poorly fitted or top-dose-only effect, or another doubt; inactive = no such curve, though single readings can be large; an effect the other way counts as inactive or inconclusive. Potency is read from the fitted curve at half-maximal effect.
SMILES,HP1b chromo inh,BAZ2B block,PLK1 PBD block,G9a block,VDR inh,JMJD2A Tudor inh
CCOC(=O)C1(c2ccccc2)CCCNC1=O (stereo not given),.,.,-10.1%,.,.,.
CC(C)c1ccc(OCC(=O)Nc2c(C(=O)c3ccc(F)cc3)oc3ccccc23)cc1,68.4%,7.0%,.,5.9%[59 µM],0.9%,5.2%
O=C(NCc1ccco1)/C(=C/c1ccccc1)NC(=O)c1ccco1,1.7%,2.6%,-8.5%,-6.2%[59 µM],5.3%,-9.9%
CCn1c(SCC(=O)c2ccc(O)c(O)c2)nnc1-c1ccc(C)cc1,-9.7%,?,-13.7%,10.0%[2.33 µM],15.6%,28.2µM*
N#Cc1c(SCC(=O)Nc2nncs2)sc2c(O)cc(=O)[nH]c12,?,10µM*,?,?,3.1%,25.1µM*
CCc1cc(C(=O)Nc2c(C)nn(Cc3ccccc3Cl)c2C)no1,24.9%,4.0%,.,5.7%[59 µM],1.8%,-7.8%
Cc1c(C(=O)N2CCOCC2)c(S(=O)(=O)Nc2cccc(Br)c2)c(C)n1C,?,-14.4%,26.7µM*,.,-20.6%,?
N#CCSC1=Nc2ccccc2C2=NC(CCC(=O)N3CCN(c4ccccc4)CC3)C(=O)N12 (stereo not given),27.6%,?,?,44.7µM*,-4.0%,-21.7%
C#CCOCCOCCOCCNc1nc(N2CCN(C(=O)[C@H](Cc3ccc(O)cc3)n3cc(CCO)nn3)CC2)nc(N2CCN(C(=O)[C@H](Cc3ccc(O)cc3)n3cc(CCO)nn3)CC2)n1,.,?,.,35.5µM*,.,.
O=C(N/N=C/c1cccnc1)c1ccccc1OCc1cccc(Br)c1,36.7%,.,-5.0%,-31.0%,-9.9%,-2.3%
Cc1ccn2c(Nc3ccc4c(c3)OCO4)c(-c3ccccn3)nc2c1,50.1µM*,12.6µM*,-4.8%,?,-7.1%,12.6µM*
CCn1c(=S)[nH]c2c(=O)n(C)c(=O)n(C)c21,?,.,-15.9%,.,50.1µM*,5.01µM*
N#Cc1cc([N+](=O)[O-])ccc1N1CCCC1,?,-31.3%,26.7µM*,-5.3%,?,?
CSc1nc(-c2ccc(Cl)cc2)c(C#N)c(=O)[nH]1,16.7%,-17.2%,-3.4%,?,-14.0%,1.1%
Cc1cc(=O)oc2cc(NC(=O)c3cc([N+](=O)[O-])ccc3N3CCOCC3)ccc12,9.5%,-10.7%,-7.4%,39.8µM*,-0.4%,-23.1%
Cc1ccc(-c2nc3c4ccccc4n(CC(=O)NCc4ccc(F)cc4)c(=O)n3n2)cc1,59.0%,31.7%,.,-8.4%[59 µM],3.9%,-14.3%
CCc1ccc(OCC(=O)N(Cc2cccs2)c2ccc(Cl)cc2)cc1,136.6%,99.1%,.,63.5%[59 µM],4.9%,94.0%
Cc1ccc(S(=O)(=O)N(CC(=O)Nc2ccccc2C(=O)O)c2ccc(Cl)cc2)cc1,40.9%,?,37.7µM*,-34.2%[59 µM],-26.5%,-4.8%
CC(OC(=O)CC1CCCCC1)C(=O)Nc1cccc(C#N)c1 (stereo not given),30.6%,3.6%,-9.7%,9.6%,-3.0%,4.8%
Cn1c(=O)n(-c2cccc(Cl)c2)c(=O)c2sc3ccccc3c21,27.4%,-0.7%,.,8.2%[59 µM],-14.8%,8.2%
Cc1ccccc1C(=O)Nc1cccc(C(=O)OCc2cc(=O)n3c4c(sc3n2)CCCC4)c1,23.5%,-11.5%,.,2.0%[12.7 µM],3.2%,6.6%
CC(=O)Nc1ccc2c(c1)nc(CN1CCCC1)n2C,34.0%,-4.6%,-4.1%,17.8µM*,-12.7%,-0.6%
COc1ccccc1NS(=O)(=O)c1ccc(N/N=C/c2c(C)nn(-c3ccccc3)c2N2CCCC2)c([N+](=O)[O-])c1,?,4.47µM*,-9.6%,4.47µM*,9.1%,?
COc1ccccc1CNc1nc(C)c(C(=O)N(C)C)s1,?,-21.9%,23.8µM*,14.1µM*,?,-6.3%
O=C(Nc1ccccc1N1CCCC1)c1ccccc1Cl,23.8%,?,-11.0%,39.8µM*,14.7%,-21.2%

# Screening data deposited in PubChem by National Center for Advancing Translational Sciences (NCATS).
